# LDHA block: LDHA (human) enzyme inhibition; P00338; purified LDHA, NADH/diaphorase-resazurin fluorescence; active compounds read low; activity change, % (values are at about 110 or 230 µM); 480,000 tested, 0.15% active; AID 1347041; in the data active = activity change below about -30%; inconclusive = mostly about -25% to -30%
#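 LDH5 2 nM; NADH 0.06 mM, pyruvate 0.2 mM; 200 mM Tris pH 7.4, EDTA, Tween-20; 5 min RT. Detection: diaphorase 0.133 mg/mL + resazurin 37 µM, fluorescence ex540/em590 at 0 and 20 min; normalized to enzyme-free and DMSO wells.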
# Vif-APOBEC3G blk: inhibitors of Vif-APOBEC3G interaction; Q9HC16; 410,000 tested, 0.076% active; Potency, µM (top dose mostly 46.1 µM), hits mostly inhibitors; HeLa A3G-eYFP + Vif (tagged APOBEC3G with the HIV-1 protein that degrades it), YFP fluorescence, overnight; also: nearly all actives have a fitted effect of over 60% in size
#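 HeLa cells stably expressing Vif and C-terminally eYFP-tagged A3G, seeded overnight at 37 deg C, then exposed to compound by pintool overnight at 37 deg C. Rise in yellow fluorescence (Ex 488/Em 500-530, Acumen) marks blocked Vif-driven A3G degradation.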
# PINK1 modulator: changes PINK1 expression; PINK1 immunofluorescence, high-content cytometry, 24 h; Potency, µM (series often up to 76.6 µM), actives largely listed as activators; 410,000 tested, 0.2% active; AID 624263; active = well fitted activation curve with a large enough effect; inconclusive = small, poorly fitted or top-dose-only effect; cell line not stated here; also: nearly all actives have a fitted effect of over 65% in size
#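 Cells are seeded, rested 12 hours, then given compound at five concentrations or DMSO for 24 hours. After fixation, blocking and antibody staining, PINK1 amount and mitochondrial localization are scored; CCCP serves as control.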
# mIDH1 inhibitor: human IDH1 R132H inhibition | O75874 | IDH1-R132H enzyme, NADPH consumption, diaphorase/resazurin fluorescence | Potency, µM (doses to about 76.6 µM), hits mostly inhibitors | 390,000 tested, 0.093% active; also: nearly all actives have a fitted effect of over 65% in size
#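 IDH1-R132H (0.5 ug/mL dispensed) in pH 7.5 Tris buffer was preincubated 30 min with compound, then given a substrate mix of 0.016 mM NADPH and 2 mM alpha-KG for 80 min at room temperature; remaining NADPH was read by diaphorase/resazurin fluorescence.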
# PTHR1 agonist: PTHR1 (human) receptor agonism; Q03431; HEK293 GP2 PTHR1 cells, GloSensor cAMP luminescence, 1 h; Potency, µM (titrated, usually from 115 µM), usual class: activators; 410,000 tested, 0.075% active; also: nearly all actives have a fitted effect of over 55% in size
# Target sequence (Q03431 whole entry, looked up): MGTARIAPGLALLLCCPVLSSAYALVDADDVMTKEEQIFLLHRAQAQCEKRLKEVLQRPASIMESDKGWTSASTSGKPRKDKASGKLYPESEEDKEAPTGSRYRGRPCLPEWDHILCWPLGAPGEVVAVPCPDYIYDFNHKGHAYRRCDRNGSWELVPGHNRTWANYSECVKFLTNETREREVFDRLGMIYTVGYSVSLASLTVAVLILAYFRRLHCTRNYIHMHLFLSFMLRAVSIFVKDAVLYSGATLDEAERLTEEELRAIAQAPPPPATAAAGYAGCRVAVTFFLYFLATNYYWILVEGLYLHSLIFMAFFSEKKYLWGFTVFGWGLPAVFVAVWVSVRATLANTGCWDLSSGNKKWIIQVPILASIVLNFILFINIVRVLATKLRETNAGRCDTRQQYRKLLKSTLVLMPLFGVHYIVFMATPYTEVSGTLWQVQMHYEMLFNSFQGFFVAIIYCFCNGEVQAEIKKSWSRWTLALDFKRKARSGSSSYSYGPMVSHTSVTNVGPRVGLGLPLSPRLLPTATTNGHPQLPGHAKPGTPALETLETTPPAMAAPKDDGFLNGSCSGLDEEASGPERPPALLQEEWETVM
#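 HEK-293-derived GP2 cells expressing PTHR1 and a GloSensor cAMP reporter, 3,000/well, plated overnight, given luciferin plus IBMX (each 0.5 mM as added) for 1 h at 37 °C, then compound for 1 h at 37 °C. Luminescence was read after 15 min at room temperature.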
# Vif-APOBEC3F blk: blocks the Vif interaction with APOBEC3F | HeLa A3F-eYFP + Vif (tagged APOBEC3F with the HIV-1 protein that degrades it), YFP fluorescence increase | Potency, µM (top dose mostly 46.1 µM) | 390,000 tested, 0.2% active | AID 602313; also: nearly all actives have a fitted effect of over 65% in size
#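 Fluorescence increase (Ex 488/Em 500-530) after overnight compound treatment at 37 deg C flags inhibition of Vif-driven A3F-eYFP loss in stable HeLa A3F-eYFP/Vif cells seeded overnight beforehand.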
# IDH1 autofl: autofluorescence interference, mutant IDH1 hit counter-screen. shares compounds with mIDH1 inhibitor. Resorufin detection reagent fluorescence interference, cell-free. inhibition of signal, % at 51.2 µM. 750 tested, under 10 active. AID 623980
# WT IDH1 inh: inhibits human wild-type IDH1, mutant selectivity check; shares compounds with mIDH1 inhibitor; WT IDH1 enzyme, NADPH diaphorase/resazurin fluorescence; Potency, µM (titrated, usually from 115 µM), most hits filed as inhibitors; 750 tested, 9% active; AID 623995; also: nearly all actives have a fitted effect of over 55% in size
# IDH1 R132H conf: inhibits human mutant IDH1 enzyme in cherrypick confirmation; shares compounds with mIDH1 inhibitor; IDH1 R132H enzyme, NADPH diaphorase/resazurin fluorescence; Potency, µM (top dose mostly 76.6 µM), most hits filed as inhibitors; 750 tested, 83% active; also: nearly all actives have a fitted effect of over 50% in size
# Numbers stand for hits; – = inactive; ? = inconclusive; · = no result given. Hits are enriched below; roughly 0.59% of the tested compounds scored in any of these assays. Unless noted, calls follow the shape of the dose curve; as a rule, active = well fitted curve in the direction sought with a large enough effect; inconclusive = small, poorly fitted or top-dose-only effect, or another doubt; inactive = no such curve, though single readings can be large; an effect the other way counts as inactive or inconclusive.
SMILES,LDHA block,Vif-APOBEC3G blk,PINK1 modulator,mIDH1 inhibitor,PTHR1 agonist,Vif-APOBEC3F blk,IDH1 autofl,WT IDH1 inh,IDH1 R132H conf
CCN(C(=O)c1cc2c(=O)[nH]c3ccc(C)cc3c2s1)c1cccc(C)c1,–,–,–,21µM,–,–,–,–,22µM
C=CCNC(=S)Nc1ccc(SC(F)F)cc1,–,·,·,·,·,·,·,·,·
O=C(Nn1c(C2CCCCC2)nc2ccccc2c1=O)c1ccc([N+](=O)[O-])cc1,–,–,–,?,–,–,–,–,–
COc1ccc(-c2n[nH]c3c2C(c2ccc(Cl)cc2Cl)NC3=O)cc1 (stereo not drawn),–,–,–,?,–,–,–,–,39.8µM
CCN(C(=O)c1cc2sc3ccccc3c2s1)c1ccccc1,–,·,·,·,·,·,·,·,·
CCOc1ccc(NC(=O)CN2C(=O)C(c3ccccc3)=NC23CCC(C)CC3)cc1 (stereo not drawn),–,–,–,22.4µM,–,–,–,–,15.8µM
CCNC(=O)NC(=O)C(C)OC(=O)c1oc2ccccc2c1CSC1CCCCC1 (stereo not drawn),–,–,–,?,–,–,–,–,32µM
O=C(c1cc(=O)c2ccccc2o1)N1CCN(C(c2ccccc2)c2ccccc2)CC1,–,·,·,·,·,·,·,·,·
N#CC1=C(N)C(C#N)(C#N)C(c2ccncc2)C2CN(C(=O)OCc3ccccc3)CC=C12 (stereo not drawn),–,?,–,46.5µM,–,–,–,–,44.7µM
COc1cccc(N(C(=O)c2csnn2)C(C(=O)NC2CCCC2)c2ccccc2)c1 (stereo not drawn),–,–,–,?,–,–,–,–,39.8µM
CN(Cc1ccco1)C(=O)c1cc2cc(Br)ccc2[nH]1,–,·,·,·,·,·,·,·,·
CCc1nnc(NC(=O)Nc2cccc(Cl)c2)s1,–,·,·,·,·,·,·,·,·
O=C(O)Cn1cc(-c2ccccc2)ncc1=O,–,·,·,·,·,·,·,·,·
c1ccc(-c2cc(-c3nnc4n3N=C(c3ccc5ccccc5c3)CS4)[nH]n2)cc1,–,?,–,11.7µM,–,?,–,–,7.08µM
Cc1cc2nc(CSc3ccc(NC(=O)C(C)C)cc3)c(=O)[nH]c2cc1C,–,·,·,·,·,·,·,·,·
Cn1c(=O)[nH]c(=O)c2c1nc(SCC(=O)O)n2Cc1ccc(Cl)cc1,–,·,·,·,·,·,·,·,·
COc1ccc(NS(=O)(=O)c2ccc(NC(=S)NC(=O)/C=C/c3ccccc3)cc2)nn1,–,?,–,?,–,–,–,?,25.1µM
COc1ccc(OC)c(-c2nnc3n2N=C(c2ccc(OC)c(OC4CCCC4)c2)CS3)c1,–,?,–,·,–,–,–,–,14.1µM
O=C(NCc1cccc(Cl)c1)C1CCCN(c2ncnc3nc[nH]c23)C1 (stereo not drawn),–,·,·,·,·,·,·,·,·
O=C(O)C(O)c1ccc(F)cc1 (stereo not drawn),–,·,·,·,·,·,·,·,·
O=C(O)c1ccc(N2C(=O)C/C(=C/c3c[nH]c4ccccc34)C2=O)cc1,–,·,·,·,·,·,·,·,·
Cc1cccc(N=C2Sc3nc4c(C)c(C)ccc4cc3CN2CCN2CCOCC2)c1,–,–,?,?,–,–,–,–,11µM
C=CS(=O)(=O)c1c2cc(OC)ccc2nc2ccc(OC)cc12,–,?,–,?,–,?,–,28.2µM,10µM
CCOC(=O)c1c(CSC(=N)N)n(C)c2cc(Br)c(OC(C)=O)cc12,–,–,–,?,–,–,–,–,14µM
